# LDHA inh: inhibitors of human lactate dehydrogenase A | P00338 | purified LDHA, NADH/diaphorase-resazurin fluorescence; active compounds read low | activity change, % (values are at about 110 or 230 µM) | 480,000 compounds, 0.15% hits | AID 1347041; in the data active means activity change below about -30%; inconclusive means mostly about -25% to -30%;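 further: plate controls were DMSO wells for no effect and wells without enzyme for full effect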
#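 Remaining NADH was detected by diaphorase (0.133 mg/mL) converting 37 µM resazurin to fluorescent resorufin, read at 0 and 20 minutes. The preceding 5-minute room-temperature reaction used 2 nM LDHA, 0.2 mM sodium pyruvate and 0.06 mM NADH at pH 7.4.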
# Abeta yeast res: compounds reversing amyloid beta toxicity in yeast. Potency, µM (highest dose often 46.1 µM), actives largely listed as activators. yeast expressing A-beta42, growth rescue, OD600, 48 h; response scale: 0% DMSO, 100% iron-clioquinol control. 410,000 compounds, 0.063% hits; further: potency means the concentration at half of the fitted maximal effect; nearly all actives have a fitted effect of over 55% in size
#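 Growth rescue measured by 600 nm absorbance after 48 h yeast culture at 30 C with compound. Values normalized between DMSO and an equimolar ferric chloride plus clioquinol control.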
# PTHR1 ag: PTHR1 (human) receptor agonism | Q03431 | HEK293 GP2 PTHR1 cells, GloSensor cAMP luminescence, 1 h | Potency, µM (top dose mostly 115 µM), for inactives: top-dose activation, most hits filed as activators | 410,000 compounds, 0.075% hits | AID 743266; further: potency means the concentration at half of the fitted maximal effect; nearly all actives have a fitted effect of over 55% in size
# Target sequence (Q03431 whole entry, looked up): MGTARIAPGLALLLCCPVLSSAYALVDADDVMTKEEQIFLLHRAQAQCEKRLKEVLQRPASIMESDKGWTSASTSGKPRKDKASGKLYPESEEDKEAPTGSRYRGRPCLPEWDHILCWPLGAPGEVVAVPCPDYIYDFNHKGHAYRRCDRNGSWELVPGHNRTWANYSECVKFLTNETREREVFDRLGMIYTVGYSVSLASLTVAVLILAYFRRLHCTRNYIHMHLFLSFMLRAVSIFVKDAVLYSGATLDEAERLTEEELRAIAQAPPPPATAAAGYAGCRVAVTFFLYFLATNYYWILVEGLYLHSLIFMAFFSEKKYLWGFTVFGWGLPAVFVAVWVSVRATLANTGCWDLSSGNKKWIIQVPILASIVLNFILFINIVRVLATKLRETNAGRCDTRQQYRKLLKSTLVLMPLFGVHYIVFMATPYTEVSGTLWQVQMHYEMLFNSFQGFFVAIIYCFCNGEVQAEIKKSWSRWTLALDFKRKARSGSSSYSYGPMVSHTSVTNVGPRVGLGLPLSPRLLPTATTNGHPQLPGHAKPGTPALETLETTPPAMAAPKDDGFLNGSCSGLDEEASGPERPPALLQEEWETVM
#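 HEK-293-derived GP2 cells expressing PTHR1 and a GloSensor cAMP reporter, 3,000/well, plated overnight, given luciferin plus IBMX (each 0.5 mM as added) for 1 h at 37 °C, then compound for 1 h at 37 °C. Luminescence was read after 15 min at room temperature.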
# TDP43 rescue: TDP-43 toxicity inhibition in yeast | Potency, µM (series often up to 46.1 µM), for the others: at the top dose growth rescue (activation), actives largely listed as activators | 410,000 compounds, 1.8% hits | TDP-43 expressing yeast growth rescue, BacTiter-Glo, 24 h; further: potency means the concentration at half of the fitted maximal effect; % of control where 0% means no effect; nearly all actives have a fitted effect of over 50% in size
#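 Growth rescue of TDP-43-toxic yeast measured as ATP luminescence (BacTiter-Glo). Cells grown to mid-log in raffinose, induced in galactose at OD600=0.02, exposed to compound 24 hr at 30 deg C.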
# aSyn yeast inh: alpha-synuclein toxicity inhibition in yeast; Yeast expressing alpha-synuclein, growth rescue, BacTiter-Glo, 24 h; Potency, µM (titrated, usually from 46.1 µM), for inactives: at the highest dose growth rescue (activation), usual class: activators; 370,000 compounds, 0.14% hits; AID 652106; further: potency means the concentration at half of the fitted maximal effect; % of control where 0% means no effect; nearly all actives have a fitted effect of over 65% in size
#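 Galactose-induced alpha-syn yeast (OD600=0.02, raffinose-pregrown) + pinned cpd, 24 hr, 30 deg C; growth by BacTiter-Glo luminescence. Growth restoration scores as activation.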
# FUS suppressor: FUS proteinopathy suppression in yeast; S. cerevisiae FUS-expressing, growth rescue, OD600, 24 h; Potency, µM (doses to about 76.6 µM), hits mostly activators; 390,000 compounds, 0.24% hits; AID 1347120;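 further: potency means the concentration at half of the fitted maximal effect; plate controls were DMSO vehicle for no effect and reference control for full effect; nearly all actives have a fitted effect of over 55% in size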
#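 Quantitative HTS measuring growth restoration of FUS-toxic yeast. Galactose-induced cells (OD 0.005) were exposed 24hr at 30C to compounds at several concentrations, then absorbance at 600 nm was recorded.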
# Starred values were filed as active, the others as inactive; i = inactive; ? = inconclusive; nt = no result given; [ ] = dose if it differs, or a comment. Shown are actives, neighbours in structure and some others; about 1.9% of the full set was active somewhere. Unless noted, the call rests on the fitted dose curve; in most records, active means well fitted curve in the direction sought with a large enough effect; inconclusive means small, poorly fitted or top-dose-only effect, or another doubt; inactive means no such curve, though single readings can be large; an effect the other way counts as inactive or inconclusive.
SMILES,LDHA inh,Abeta yeast res,PTHR1 ag,TDP43 rescue,aSyn yeast inh,FUS suppressor
CCCCSc1nsc(NC(C)=O)n1,0,i,-21%,13µM*,nt,i
CC(C)(C)C(=O)COC(=O)c1ccccc1SCC(=O)NCCc1ccc2c(c1)OCCO2,0,nt,nt,nt,nt,nt
Cc1cc(C)c2nc(N3CCC(C(=O)NCc4ccc(OC(C)C)cc4)CC3)sc2c1,-5,nt,nt,nt,nt,nt
S=C(NCCc1ccccc1)Nc1ccccc1Cl,-6,i,-22%,7%,-16%,i
COC(=O)NNC(=O)c1ccc(C)c(Br)c1,-4,?,i,20µM*,2%,nt
COc1ccc(-c2nnc3sc(COc4ccc(C)cc4)nn23)cc1,-1,i,-4%,9%,-9%,i
Cc1ccc(-c2cc(C(=O)O)c3cccc(Cl)c3n2)o1,0,nt,nt,nt,nt,nt
CCOc1ccccc1NC(=S)NC(=O)C1CCCCC1,0,7.1µM*,-14%,20%,-26%,i
CC(=O)c1cn(CC(=O)NCCCCCC(=O)O)c2ccccc12,-10,nt,nt,nt,nt,nt
O=C(Nc1cc(Sc2ccccn2)cc([N+](=O)[O-])c1)c1cccc(F)c1,-4,i,-15%,22µM*,3%,nt
Brc1cccc(-c2noc(Cc3ccccc3)n2)c1,1,nt,nt,nt,nt,nt
O=C(Nc1ccc(S(=O)(=O)N2CCOCC2)cc1)C1CCN(S(=O)(=O)c2ccc(F)cc2)CC1,-6,i,-3%,14µM*,-4%,?
O=C(c1cc(-c2ccc(O)cc2)on1)N1CCc2ccccc2C1,-2,i,-7%,14µM*,-8%,i
CCCOc1ccc(-c2nc(C#N)c(NCCc3ccc(OC)c(OC)c3)o2)cc1,-17,nt,nt,nt,nt,nt
Cc1cc2cc3c(cc2nc1SCC(=O)N1CCCC1)OCCO3,-9,i,i,18µM*,3%,i
CC(C)C1C(=O)N(Cc2cn(CCC3OCCO3)nn2)CCS(=O)(=O)N1Cc1ccc(-c2ccc(Cl)c(Cl)c2)cc1 (stereo not given),-2,i,-73%,?,?,?
C(=N\NCc1ccccc1)/c1ccc2ncccc2c1,0,?,-48%,13%,-15%,i
O=C(CCc1ncc(-c2c(F)cccc2F)o1)Nc1cccc(F)c1,2,nt,nt,nt,nt,nt
CCCn1c(NC(=O)c2cccc(S(=O)(=O)N3CCCC3)c2)nc2ccccc21,2,i,-15%[57.5 µM],22µM*,1%,?
CCOC(=O)c1nnn(-c2nonc2N)c1CSc1ccc(C)cc1,3,i,-7%,22µM*,15%,i
O=C(Nc1ccccc1)C1Cc2c(-c3ccc4c(c3)OCO4)ccnc2O1 (stereo not given),-2,i,i,35µM*,16%,i
O=C(COc1cccc2ccccc12)N1CCN(c2ccccc2)CC1,-1,i,-13%,19%,?,i
COCCCNC(=S)N1CCN(c2nc(-c3ccc(F)cc3)cs2)CC1,0,?,-93%,22µM*,-2%,?
COc1ccc(N=Nc2nc3ccc(Br)cc3n2C)cc1,16,i,-45%,13µM*,-15%,i
Cc1cn(C2OC(COC(=O)c3ccccc3)C(O)C2O)c(=O)[nH]c1=O (stereo not given),-4,i,29%[57.5 µM],-12%,0%,i
SMILES,LDHA inh,Abeta yeast res,PTHR1 ag,TDP43 rescue,aSyn yeast inh,FUS suppressor
C/C(=N\O)C(=O)C(CN1CCCCC1)CN1CCCCC1,-3,i,?,-29%,14µM*,i
CNc1snc(C)c1C(=O)NCCc1ccccc1OC,-11,nt,nt,nt,nt,nt
O/N=C\c1ccc(-c2ccccc2)o1,-11,i,i,8.9µM*,-6%,nt
COc1ccccc1N(O)C1CC(=O)N(c2ccc(Br)cc2)C1=O (stereo not given),56,i,-19%,28µM*,-10%,?
CCOC(=O)Cn1c(=NC(=O)CSC(C)=O)sc2cc(F)ccc21,-8,6.3µM*,i,?,-1%,i
O=C(OCCOc1cccc(Cl)c1)c1ccc2ncsc2c1,3,i,0%,14µM*,1%,i
CC(=O)Nc1ccc(-c2csc(NC(=O)c3ccc(C)o3)n2)cc1,-1,i,-17%[57.5 µM],24%,-11%,28µM*
COc1ccc(C(=O)N/C(=C\c2ccc(-c3cccc(Cl)c3)o2)C(=O)NC(C)(C)C)cc1,5,nt,nt,nt,nt,nt
COc1ccccc1NC(=O)CSc1nnc(-c2cccc(Cl)c2)o1,1,i,i,18µM*,nt,i
Cc1ccc(Cl)cc1C1=CC(=O)C[C@H](c2ccc(F)cc2)C1,0,i,-13%,?,3%,i
COc1ccc(-c2nc3ccccc3n2Cc2ccc(C)cc2)cc1,1,?,-13%,4%,10%,i
CCOc1ccc(OCc2ccc(C(=O)N(CC)CC)cc2)cc1,1,i,-44%,13µM*,-11%,i
c1ccc(-c2nc3ccccc3s2)cc1,-3,nt,nt,nt,nt,nt
N#C/C(=C/c1ccc(I)o1)c1nc2ccccc2[nH]1,12,nt,nt,nt,nt,nt
COc1ccc(C(=O)Nc2cccc(-c3nnc(-c4ccco4)o3)c2)cc1,-2,i,-54%,16µM*,-18%,i
CC1(Cc2cccc(C(N)=O)c2)C(=O)Nc2c(Cl)cccc21 (stereo not given),-1,i,i,24%,0%,i
NC(=O)C1CCN(C(=O)C2CCN(S(=O)(=O)Cc3ccccc3Cl)CC2)CC1,1,nt,nt,nt,nt,nt
Cc1cccc(-n2cnc3cc(C(=O)N4CCc5ccccc54)ccc32)c1,0,i,-9%,13µM*,24%,nt
NCCS(N)(=O)=O,-3,nt,nt,nt,nt,nt
CC(C)CCNc1nc(Nc2ccccc2)c2cnn(C)c2n1,5,i,-20%,18µM*,nt,?
CCc1nc2ccc(C(=O)Nc3cc(-c4ccccc4)ccc3OC)cn2c1N(CC)Cc1cccc(Br)c1,-7,i,-19%,16µM*,0%,?
CN1C(=O)/C(=C2\SC(N3CCCCCC3)=NC2=O)c2ccccc21,-5,i,-15%[57.5 µM],16µM*,7%,i
Cc1ccc(-n2nnnc2-c2ccccc2)cc1,-4,i,-4%,?,-8%,i
CSc1ccccc1NC(=O)CN(C)Cc1ccc(Br)cc1,-3,i,i,-12%,4%,i
COc1ccc(-c2c(-c3ccc(OC)cc3O)nc(N)nc2C(F)(F)F)cc1,5,nt,nt,nt,nt,nt
Cc1cccc(C2=NN(c3ccccc3)[C@@H](C(=O)N3CCOC3=O)[C@@H]2c2ccc(F)cc2)c1,4,i,-9%,1%,23%,5.6µM*
Cc1ccc(NC(=O)CC2COc3ccccc3O2)cc1 (stereo not given),0,i,-44%[57.5 µM],0%,3%,i
CSc1ccc(C2C(C#N)=C(N)Oc3c2ccc(=O)c2c(C)oc(C)c32)cc1 (stereo not given),9,i,-4%,-31%,?,22µM*
